Test results published in PubChem BioAssay (NCATS).
Inconclusive results are not listed. The source made the active and inactive calls. Unless noted, calls come from the whole dose curve; as a rule, active = well fitted curve in the direction sought with a large enough effect; inconclusive = small, poorly fitted or top-dose-only effect, or another doubt; inactive = no such curve, though single readings can be large; an effect the other way counts as inactive or inconclusive.

Tests used:
[1] = target: Lysosomal acid glucosylceramidase (Homo sapiens) (UniProt P04062); assay: Glucocerebrosidase-p2 (AID 348; in the data active = potency below about 10 µM; note: potency is the fitted concentration of half-maximal effect); settings: purified GBA, blue fluorogenic substrate, 40 min
Summary of the method: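 Compounds titrated from 0.6 nM upwards against 0.2 nM enzyme in pH 5.9 citric acid/KH2PO4, taurocholate, tween-20; blue fluorogenic substrate 80 uM, 40 min room temperature, stopped and read Ex 365/Em 440 for AC50.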

[2] = AP1 Signaling Pathway (AID 357; active = well fitted curve in either direction with a large enough effect, not every such curve was filed as active;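 note: ME-180 reporter cells stimulated with EGF at its EC50 level; % is set by controls: 0 for no effect and ±100 for the full control effect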); settings: ME-180 AP-1-bla reporter, EGF-induced, beta-lactamase ratio, 5 h; at 7.69 µM (top of the series) unless noted
Summary of the method: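 AP-1-bla ME-180 cells, Opti-MEM + 0.5% dialyzed FBS, plated overnight 37 °C. Cpd titration + EC50 EGF, 5 h 37 °C. CCF4 2.5 h RT; ex 405, em 460/530 ratio → %activity, AC50.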

[3] = target: Cytochrome P450 1A2 (Homo sapiens) (UniProt P05177); assay: p450-cyp1a2 (AID 410; calls by dose curve; note: potency is the fitted concentration of half-maximal effect); settings: recombinant CYP1A2, luciferin-ME demethylation, luminescence; series mostly up to 57 µM
Summary of the method: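 20nM CYP1A2 with 100uM Luciferin-ME (at Km) in 100mM KPO4; compound preincubated 10 min, NADPH regeneration added, 60 min at room temperature. Luciferin quantified by luminescence after detection reagent; normalized to 57 uM furafylline.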

[4] = NFAT Signaling Pathway (AID 444; active = well fitted curve in either direction with a large enough effect, not every such curve was filed as active;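 note: carbachol stimulus at about its EC50 of 1 µM final; % is set by controls: 0 for no effect and ±100 for the full control effect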); settings: Jurkat NFAT-bla M1, carbachol, beta-lactamase ratio, 5 h; at 7.69 µM (top of the series) unless noted
Summary of the method: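 Jurkat cells with NFAT-driven β-lactamase reporter and co-expressed M1 receptor, stimulated with carbachol (final 1 uM, ~EC50), compound titration, 5 h at 37 °C. CCF4 loaded 1 h at RT; 460/530 nm ratio gave %activity and AC50.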

[5] = Stat Signaling Pathway (AID 446; active = well fitted curve in either direction with a large enough effect, not every such curve was filed as active;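 note: ME-180 cervical cancer cells given 40 pM IL-6 alongside compound; SIE-controlled beta-lactamase reporter measured as 460/530 nm FRET emission ratio; % is set by controls: 0 for no effect and ±100 for the full control effect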); settings: ME-180 SIE beta-lactamase reporter, IL-6 stimulated, 5 h; at 7.69 µM (top of the series) unless noted
Summary of the method: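 Screening format detects activators and inhibitors alike: ME-180 SIE-bla cells stimulated at 40 pM IL-6 for 5 hrs with compound, then dual-emission beta-lactamase read at 405 nm excitation.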

[6] = target: Glucocorticoid receptor (Homo sapiens) (UniProt P04150); assay: GR-EFC Redistribution (AID 451; calls by dose curve; note: potency is the fitted concentration of half-maximal effect); settings: CHO-K1 GR-EFC translocation, beta-gal luminescence, 2 h
Summary of the method: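 CHO-K1 cells expressing nuclear EA and GR-ED fragments of b-gal; compounds titrated up to 46 uM final, 2 h at 37 C. GR nuclear translocation read as complemented b-gal luminescence after 1 h RT detection.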

[7] = target: Mitogen-activated protein kinase 10 (Mus musculus) (UniProt Q61831); assay: JNK3 AlphaScreen Assay (AID 530; active = well fitted curve in either direction with a large enough effect, not every such curve was filed as active;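 note: kinase came from lysate of stimulated human HepG2 cells; signal reports phosphorylation of biotinylated GST-cJun 1-79 at Ser73 with 10 µM ATP; % is set by controls: 0 for no effect and ±100 for the full control effect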); settings: JNK3 lysate, c-Jun phosphorylation; series mostly up to 57.1 µM
Summary of the method: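 Pre-activated (IL-1β/TNFα) JNK3 in HepG2 lysates phosphorylates biotin-GST-cJun(1-79), 10 uM ATP; anti-phospho-cJun(Ser73) AlphaScreen read at room temperature, pH 7.6 Tris buffer. Compounds pre-incubated 15 min as titrations.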

[8] = target: 3',5'-cyclic-AMP phosphodiesterase 4B (Homo sapiens) (UniProt Q07343); assay: qHTS Assay for Inhibitors of PDE-IV (AID 607; active = well fitted activation curve with a large enough effect in the main read-out, with a control signal flat, not every such curve was filed as active; note: % of control where 0% means no effect); settings: HEK293 ACTOne CNG channel cells, membrane potential fluorescence; series mostly up to 22.9 µM
Summary of the method: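 The readout is membrane depolarisation from a cAMP-sensing CNG channel, detected with a potential dye at ex 535/em 590. Cells were HEK293-derived (endogenous PDE-IV) at 1000 cells/well, titrated up to 22.9 uM final.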

[9] = target: Cytochrome P450 3A4 (Homo sapiens) (UniProt P08684); assay: qHTS Assay for Inhibitors and Substrates of Cytochrome P450 3A4 (AID 884); settings: recombinant CYP3A4, Luciferin-PPXE luminescence; series mostly up to 57.1 µM; note: nearly all actives have a fitted effect of over 50% in size; note: potency is the fitted concentration of half-maximal effect
Summary of the method: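 20 nM human CYP3A4 with 25 uM Luciferin-PPXE (at KM) in 200 mM KPO4, preincubated 10 min with compound; NADPH regeneration started a 60 min RT reaction. Luciferin detected by luminescence, normalized to 57 uM ketoconazole as full inhibition.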

[10] = qHTS Assay for Lipid Storage Modulators (AID 1519; calls by dose curve); settings: Drosophila S3 cells, BODIPY lipid droplet/cell ratio, laser cytometry, cells loaded with oleic acid; for activity change, negative = inhibition: at 57.5 µM (top of the series)
Summary of the method: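 Cells seeded at 5,000 per well were treated with compounds over a concentration series and loaded with oleic acid (400 uM, as added). Lipid droplet fluorescence (488 nm excitation, 500-530 nm channel) was read by laser-scanning cytometry and normalized to 20 uM Triacsin C.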

[11] = target: Dual specificity protein kinase CLK4 (Homo sapiens) (UniProt Q9HAZ1); assay: qHTS Assay for Inhibitors of CDC-like Kinase 4 (Kinase-Glo Assay) (AID 1770); settings: recombinant Clk4, Kinase-Glo ATP depletion luminescence; series mostly up to 66.7 µM; note: nearly all actives have a fitted effect of over 65% in size; note: potency is the fitted concentration of half-maximal effect
Summary of the method: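 25 nM Clk4 with 100 uM RS repeat peptide and 1 uM ATP (final) in Tris pH7.5, 10 mM MgCl2, 4.5 h at room temperature. Remaining ATP measured by Kinase-Glo luciferase luminescence.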

[12] = target: Dual specificity protein kinase CLK4 (Homo sapiens) (UniProt Q9HAZ1); assay: qHTS Assay for Inhibitors of CDC-like Kinase 4 (ADP-Glo Assay) (AID 1771); settings: recombinant CLK4, ADP-Glo luminescence; series mostly up to 80 µM; note: nearly all actives have a fitted effect of over 70% in size; note: potency is the fitted concentration of half-maximal effect
Summary of the method: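 25 nM Clk4 with 100 uM RS repeat peptide and 1 uM ATP (final) in buffer with 2 mM MgCl2, 0.5 mM EGTA, 2.5 mM DTT, 0.01% Triton X-100; 1 h at room temperature; ADP-Glo luminescence for ADP formed.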

[13] = target: Dual specificity protein kinase CLK4 (Homo sapiens) (UniProt Q9HAZ1); assay: qHTS Assay for Inhibitors of CDC-like Kinase 4 (ADP-FP Assay) (AID 1795); settings: Transcreener ADP fluorescence polarization; series mostly up to 50 µM; note: nearly all actives have a fitted effect of over 60% in size; note: potency is the fitted concentration of half-maximal effect
Summary of the method: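 Recombinant Clk4 (6.25 nM) phosphorylated 100 uM RS repeat peptide with 1 uM ATP in 25 mM Tris pH 7.5, 10 mM MgCl2, 0.5 mM EGTA, 2.5 mM DTT, 0.01% Triton X-100 for 1 h. ADP was detected by Transcreener ADP2 competitive fluorescence polarization after 30 min at room temperature.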

[14] = Primary qHTS for small molecule stabilizers of the endoplasmic reticulum resident proteome: Secreted ER Calcium Modulated Protein (SERCaMP) assay (AID 1508630); settings: SH-SY5Y GLuc-SERCaMP (Gaussia luciferase released on ER calcium loss) secretion, thapsigargin, luminescence; series mostly up to 38.4 µM; note: % is set by controls: 0 for no effect and ±100 for the full control effect
Summary of the method: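 GLuc-SERCaMP-expressing SH-SY5Y cells, pretreated 16 h with compound, are challenged with thapsigargin to empty ER calcium stores; after 4 h, coelenterazine is added directly to the medium and luminescence is imaged.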

[15] = target: Glucocorticoid receptor (Homo sapiens) (UniProt P04150); assay: GR-GFP Redistribution (AID 450;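 active = compounds whose dose series gives a full or clear partial fitted curve of increased nuclear translocation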; note: potency is the fitted concentration of half-maximal effect); settings: U2OS GR-GFP nuclear translocation, laser cytometry, 2 h
[16] = target: Ubiquitin carboxyl-terminal hydrolase 1 (Homo sapiens) (UniProt O94782); assay: Inhibitors of USP1/UAF1: Pilot qHTS (AID 504865); settings: purified USP1/UAF1, Ub-rhodamine cleavage fluorescence; series mostly up to 54.9 µM;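 note: rhodamine fluorescence freed from ubiquitin-rhodamine substrate followed over time; top concentration of the series differs between compounds; % is set by controls: 0 for no effect and ±100 for the full control effect; nearly all actives have a fitted effect of over 35% in size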
Summary of the method: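 USP1/UAF1 complex at 1 nM preincubated 15 min at room temperature with compound, then Ub-Rho substrate added at 150 nM final. Fluorescence (480/540 nm) read kinetically in 50 mM HEPES pH 7.8, 0.5 mM EDTA, 1 mM TCEP, 0.1 mg/ml BSA, 0.01% Tween-20.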

[17] = target: Cytochrome P450 3A4 (Homo sapiens) (UniProt P08684); assay: qHTS Assay for Activators of Cytochrome P450 3A4 (AID 885); settings: recombinant CYP3A4, Luciferin-PPXE luminescence, 60 min; series mostly up to 57.1 µM; note: nearly all actives have a fitted effect of over 65% in size
Summary of the method: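 Steps: enzyme/substrate mix dispensed; compound added, 10 min RT; NADPH regeneration solution added, 60 min RT; luciferin detection buffer stops reaction; 20 min later luminescence measured.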

[18] = measured here: cell count channel max response
[19] = measured here: lipid channel max response

Chain of Dual specificity protein kinase CLK4 (Homo sapiens) (Q9HAZ1 whole entry, looked up): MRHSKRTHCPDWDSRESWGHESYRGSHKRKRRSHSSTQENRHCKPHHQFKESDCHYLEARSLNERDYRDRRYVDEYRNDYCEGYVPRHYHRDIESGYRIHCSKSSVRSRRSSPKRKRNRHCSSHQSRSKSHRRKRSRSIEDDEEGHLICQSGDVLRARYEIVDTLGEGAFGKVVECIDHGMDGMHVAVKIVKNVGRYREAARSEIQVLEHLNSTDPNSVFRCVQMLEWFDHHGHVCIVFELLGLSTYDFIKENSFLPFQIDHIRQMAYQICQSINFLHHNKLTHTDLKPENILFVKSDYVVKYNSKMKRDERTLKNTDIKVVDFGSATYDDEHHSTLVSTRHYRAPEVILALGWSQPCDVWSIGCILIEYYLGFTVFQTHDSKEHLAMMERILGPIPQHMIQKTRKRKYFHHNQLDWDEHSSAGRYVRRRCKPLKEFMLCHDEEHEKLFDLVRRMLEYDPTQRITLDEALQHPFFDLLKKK
Chain of Lysosomal acid glucosylceramidase (Homo sapiens) (P04062 whole entry, looked up): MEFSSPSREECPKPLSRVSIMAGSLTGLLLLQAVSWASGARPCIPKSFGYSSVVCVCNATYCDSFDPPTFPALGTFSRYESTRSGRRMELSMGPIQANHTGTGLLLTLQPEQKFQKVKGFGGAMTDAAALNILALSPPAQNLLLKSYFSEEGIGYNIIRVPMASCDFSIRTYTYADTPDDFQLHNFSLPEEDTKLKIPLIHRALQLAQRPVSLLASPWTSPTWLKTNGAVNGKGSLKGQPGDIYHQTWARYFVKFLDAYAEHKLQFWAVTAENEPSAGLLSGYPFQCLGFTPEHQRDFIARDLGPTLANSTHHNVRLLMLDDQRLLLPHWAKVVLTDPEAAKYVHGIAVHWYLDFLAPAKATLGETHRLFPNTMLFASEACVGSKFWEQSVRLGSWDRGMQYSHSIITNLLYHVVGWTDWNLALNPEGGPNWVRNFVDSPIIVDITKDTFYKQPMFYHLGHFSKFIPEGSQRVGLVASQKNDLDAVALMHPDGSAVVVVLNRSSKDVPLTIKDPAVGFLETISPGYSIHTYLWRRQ
Chain of Cytochrome P450 3A4 (Homo sapiens) (P08684 whole entry, looked up): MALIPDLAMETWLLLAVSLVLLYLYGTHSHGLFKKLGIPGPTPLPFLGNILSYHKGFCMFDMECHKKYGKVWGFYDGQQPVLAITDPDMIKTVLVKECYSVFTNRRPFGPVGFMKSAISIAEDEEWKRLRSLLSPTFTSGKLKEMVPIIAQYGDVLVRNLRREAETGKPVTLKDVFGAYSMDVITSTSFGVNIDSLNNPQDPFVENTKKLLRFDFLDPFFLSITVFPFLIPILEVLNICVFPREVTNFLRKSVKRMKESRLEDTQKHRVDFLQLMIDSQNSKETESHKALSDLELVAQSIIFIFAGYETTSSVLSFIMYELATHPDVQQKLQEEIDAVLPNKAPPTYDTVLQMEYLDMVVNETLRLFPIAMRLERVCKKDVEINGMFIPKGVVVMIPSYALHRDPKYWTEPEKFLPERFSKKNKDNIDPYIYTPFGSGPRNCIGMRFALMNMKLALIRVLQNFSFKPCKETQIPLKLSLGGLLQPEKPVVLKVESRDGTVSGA
Chain of 3',5'-cyclic-AMP phosphodiesterase 4B (Homo sapiens) (Q07343 whole entry, looked up): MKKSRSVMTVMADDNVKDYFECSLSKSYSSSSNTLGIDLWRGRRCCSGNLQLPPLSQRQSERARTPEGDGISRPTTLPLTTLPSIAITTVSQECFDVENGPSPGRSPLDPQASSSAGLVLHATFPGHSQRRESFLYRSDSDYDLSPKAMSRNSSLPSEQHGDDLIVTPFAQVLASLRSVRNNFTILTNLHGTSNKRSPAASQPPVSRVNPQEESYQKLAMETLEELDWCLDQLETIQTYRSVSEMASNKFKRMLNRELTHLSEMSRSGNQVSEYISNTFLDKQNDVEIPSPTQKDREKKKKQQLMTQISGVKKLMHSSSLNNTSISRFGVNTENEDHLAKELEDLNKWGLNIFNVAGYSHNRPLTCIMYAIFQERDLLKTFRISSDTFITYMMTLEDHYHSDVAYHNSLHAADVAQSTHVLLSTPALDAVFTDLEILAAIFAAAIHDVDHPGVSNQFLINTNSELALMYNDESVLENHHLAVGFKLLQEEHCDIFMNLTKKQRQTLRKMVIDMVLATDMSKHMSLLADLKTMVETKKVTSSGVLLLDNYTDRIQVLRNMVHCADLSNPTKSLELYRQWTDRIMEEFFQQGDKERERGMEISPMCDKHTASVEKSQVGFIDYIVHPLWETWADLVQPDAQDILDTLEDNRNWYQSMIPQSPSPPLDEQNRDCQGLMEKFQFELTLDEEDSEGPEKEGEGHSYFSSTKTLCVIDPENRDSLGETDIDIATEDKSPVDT
Chain of Cytochrome P450 1A2 (Homo sapiens) (P05177 whole entry, looked up): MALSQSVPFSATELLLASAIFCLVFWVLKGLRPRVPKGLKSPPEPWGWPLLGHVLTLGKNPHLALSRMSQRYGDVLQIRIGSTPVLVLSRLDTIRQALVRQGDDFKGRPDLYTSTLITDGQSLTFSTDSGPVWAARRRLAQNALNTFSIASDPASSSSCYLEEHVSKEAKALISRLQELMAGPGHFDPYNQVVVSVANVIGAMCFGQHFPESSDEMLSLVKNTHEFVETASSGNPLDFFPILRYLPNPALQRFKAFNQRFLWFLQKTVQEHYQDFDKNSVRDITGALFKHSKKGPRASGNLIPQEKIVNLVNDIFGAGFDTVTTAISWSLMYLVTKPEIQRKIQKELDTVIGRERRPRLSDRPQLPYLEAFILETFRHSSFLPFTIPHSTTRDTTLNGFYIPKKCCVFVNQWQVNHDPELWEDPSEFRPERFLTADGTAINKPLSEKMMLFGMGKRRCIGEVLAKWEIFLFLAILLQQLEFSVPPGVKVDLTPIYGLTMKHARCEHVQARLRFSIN
Chain of Glucocorticoid receptor (Homo sapiens) (P04150 whole entry, looked up, the tested form may be a part): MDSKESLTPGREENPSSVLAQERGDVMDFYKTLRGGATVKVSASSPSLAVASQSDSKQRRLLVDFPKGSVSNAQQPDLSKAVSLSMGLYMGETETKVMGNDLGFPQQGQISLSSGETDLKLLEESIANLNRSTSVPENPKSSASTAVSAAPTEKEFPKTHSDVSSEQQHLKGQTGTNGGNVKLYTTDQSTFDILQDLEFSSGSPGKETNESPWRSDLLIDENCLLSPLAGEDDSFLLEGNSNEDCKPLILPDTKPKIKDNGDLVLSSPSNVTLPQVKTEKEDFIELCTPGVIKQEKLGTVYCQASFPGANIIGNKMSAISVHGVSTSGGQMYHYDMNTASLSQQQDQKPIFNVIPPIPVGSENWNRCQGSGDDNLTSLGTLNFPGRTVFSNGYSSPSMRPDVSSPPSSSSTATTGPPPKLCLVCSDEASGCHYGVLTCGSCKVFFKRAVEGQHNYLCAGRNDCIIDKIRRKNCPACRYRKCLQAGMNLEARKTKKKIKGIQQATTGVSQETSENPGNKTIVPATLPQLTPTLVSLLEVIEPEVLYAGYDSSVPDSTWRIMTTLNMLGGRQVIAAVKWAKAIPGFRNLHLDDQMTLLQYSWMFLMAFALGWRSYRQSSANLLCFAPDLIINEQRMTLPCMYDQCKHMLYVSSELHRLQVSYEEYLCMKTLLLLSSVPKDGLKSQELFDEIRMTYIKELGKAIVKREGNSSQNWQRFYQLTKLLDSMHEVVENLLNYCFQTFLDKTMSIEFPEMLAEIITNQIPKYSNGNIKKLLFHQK
Chain of Ubiquitin carboxyl-terminal hydrolase 1 (Homo sapiens) (O94782 whole entry, looked up): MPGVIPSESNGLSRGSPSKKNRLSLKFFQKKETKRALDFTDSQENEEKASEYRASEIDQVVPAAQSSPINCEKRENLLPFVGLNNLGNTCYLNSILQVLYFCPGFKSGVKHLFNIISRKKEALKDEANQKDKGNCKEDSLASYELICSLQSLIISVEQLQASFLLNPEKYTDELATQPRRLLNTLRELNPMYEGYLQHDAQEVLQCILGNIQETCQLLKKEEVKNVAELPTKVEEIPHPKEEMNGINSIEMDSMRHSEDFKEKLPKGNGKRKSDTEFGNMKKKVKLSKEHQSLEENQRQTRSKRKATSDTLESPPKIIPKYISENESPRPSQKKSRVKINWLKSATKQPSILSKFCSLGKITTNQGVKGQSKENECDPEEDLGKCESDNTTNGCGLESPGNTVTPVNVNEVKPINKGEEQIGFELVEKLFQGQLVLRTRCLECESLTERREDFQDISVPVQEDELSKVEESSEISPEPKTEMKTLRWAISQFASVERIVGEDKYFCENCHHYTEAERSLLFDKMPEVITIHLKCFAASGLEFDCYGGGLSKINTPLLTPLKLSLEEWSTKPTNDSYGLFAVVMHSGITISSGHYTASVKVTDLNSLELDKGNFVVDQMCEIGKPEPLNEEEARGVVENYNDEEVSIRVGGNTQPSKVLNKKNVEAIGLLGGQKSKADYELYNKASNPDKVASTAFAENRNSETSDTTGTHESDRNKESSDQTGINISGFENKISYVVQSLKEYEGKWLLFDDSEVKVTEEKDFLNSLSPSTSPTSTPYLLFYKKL

Compound | Potency [1] | activity change, negative = inhibition [2] | Potency [3] | activity change, negative = inhibition [4] | activity, negative = inhibition [5] | Potency [6] | outcome [7] | Potency [8] | Potency [9] | activity change, negative = inhibition [10] | max response [10, 18] | max response [10, 19] | Potency [11] | Potency [12] | Potency [13] | Potency [14] | Potency [15] | Potency [16] | Potency [17]
c1ccc(Nc2cc(-c3ccoc3)ncn2)cc1 | > 11.4 µM (inactive) | -8.62% (inactive) | 15.8 µM (active) | -0.633% (inactive) | -2.05% (inactive) | > 46 µM (inactive) | inactive | inactive | inactive | 8.08% (inactive) | 15% | 22% | inactive | inactive | inactive | inactive |  |  | 
Cc1cnc(CNc2ccnc(-c3ccccc3CN(C)C)n2)cn1 | > 11.4 µM (inactive) | 10.8% (inactive) |  | -5.1% (inactive) | 12.3% (inactive) | > 46 µM (inactive) | inactive | inactive |  | 5.8% (inactive) | 23.9% | 27.5% | inactive | inactive | inactive | inactive | > 46 µM (inactive) | inactive | 
Cc1noc(C)c1-c1cc(NCCN2CCOCC2)ncn1 | > 11.4 µM (inactive) | 27.9% (inactive) |  | 20.1% (inactive) | 0.606% (inactive) | > 46 µM (inactive) | inactive | inactive |  | 6.08% (inactive) | 23.5% | 29.1% | 25.1 µM (active) | 22.4 µM (active) | inactive | inactive | > 46 µM (inactive) | inactive | 
CCNc1ncc2nc(-c3cn(C)c4ccccc34)c(=O)n(Cc3cccc(OC)c3)c2n1 | > 11.4 µM (inactive) | 0.603% (inactive) | 12.6 µM (active) |  |  | > 46 µM (inactive) | inactive | inactive | 3.98 µM (active) | 2.75% (inactive) | 15.6% | 16.9% | inactive | inactive | inactive | inactive | > 9.22 µM (inactive) | inactive | inactive
Cc1nc2cnc(N3CCOCC3)nc2n(Cc2ccc(F)cc2)c1=O | > 11.4 µM (inactive) | -3.91% (inactive) |  | -17.2% (inactive) | 4.04% (inactive) | > 46 µM (inactive) | inactive |  |  | 2.61% (inactive) | 13.7% | 15.9% | inactive | inactive | inactive | inactive | > 9.22 µM (inactive) | inactive | 
COc1cccc(Nc2ncc3nc(-c4ccccc4)c(=O)n(Cc4cccs4)c3n2)c1 | > 11.4 µM (inactive) | -7.2% (inactive) |  | -11.8% (inactive) | 21.9% (inactive) | > 46 µM (inactive) | inactive |  |  | 5.46% (inactive) | 20.3% | 24.9% | inactive | inactive | inactive | inactive | > 9.22 µM (inactive) | inactive | 
COc1ccc(-c2nc3cnc(N4CCN(C)CC4)nc3n(Cc3ccc(F)cc3)c2=O)cc1 | > 11.4 µM (inactive) | 99.5% [activator] (active) | 10 µM (active) | 113% [activator] (active) |  | > 46 µM (inactive) |  |  | inactive | 0.278% (inactive) | 11.6% | 10.9% | inactive | inactive | inactive | inactive | > 9.22 µM (inactive) | inactive | 
O=c1c(-c2ccc(F)cc2)nc2cnc(N3CCNCC3)nc2n1Cc1ccc(F)cc1 | > 11.4 µM (inactive) | 115% [activator] (active) | 15.8 µM (active) | 163% [activator] (active) |  | > 46 µM (inactive) | inactive | inactive | 7.94 µM (active) | 2.38% (inactive) | 7.95% | 9.79% | inactive | inactive | inactive | inactive | > 9.22 µM (inactive) | inactive | inactive
CCNc1ncc2nc(-c3ccc(Cl)cc3)c(=O)n(CCC#N)c2n1 | > 11.4 µM (inactive) | 8.5% (inactive) |  | -14.8% (inactive) | 14.5% (inactive) | > 46 µM (inactive) | inactive | inactive |  | 8.4% (inactive) | 15.3% | 24.2% | inactive | inactive | inactive | inactive | > 9.22 µM (inactive) | inactive | 
CN1CCN(c2ncc3ncc(=O)n(C[C@H]4CCCO4)c3n2)CC1 | > 11.4 µM (inactive) | -9.63% (inactive) | 10 µM (active) |  | -20.2% (inactive) | > 46 µM (inactive) | inactive | inactive |  | 6.86% (inactive) | 7.9% | 13.9% | inactive | inactive | inactive | inactive | > 9.22 µM (inactive) | inactive | 
COc1ccc(-c2nc3cnc(Nc4cccc(OC)c4)nc3n(C3CC3)c2=O)cc1 | > 11.4 µM (inactive) | -4.98% (inactive) |  | -8.58% (inactive) | 25.2% (inactive) | > 46 µM (inactive) | inactive | inactive |  | 0.287% (inactive) | 17.2% | 15% | inactive | inactive | inactive | inactive | > 9.22 µM (inactive) | inactive | 
c1nc(N2CCNCC2)c2cc(-c3ccoc3)ccc2n1 | > 11.4 µM (inactive) | -10.9% (inactive) |  | 9.12% (inactive) | -4.93% (inactive) | > 46 µM (inactive) | inactive | inactive |  | 3.07% (inactive) | 29.3% | 29.5% | 1.58 µM (active) | 3.16 µM (active) | 0.708 µM (active) | inactive | > 46 µM (inactive) | inactive | 
